This test concerns PvIESI-1 RRM domain (Plasmodium vivax PVP01_0939900 aa 896-1203, GST fusion). The experiment in a line: RBNS R-value (6-mer enrichment in protein-bound RNA vs input library) (ratio); higher = stronger binding preference; the methods of the paper give 50 / 100 / 500 nM protein instead. How it is done:
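RNA Bind-n-Seq: recombinant GST-tagged IESI-1 RRM domain was incubated at room temperature with a random 40-nt in vitro transcribed RNA library at 250, 500 or 1000 nM protein. Bound RNA was pulled down on glutathione beads and sequenced. R-value is the enrichment of each 6-mer in the bound RNA relative to the input library. Each 6-mer sits inside the random 40-mer context, not as an isolated oligo. Values are replicate 1 only.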

On to UGAUCU, for which the “RBNS R-value” reads like this: (protein concentration: 250 nM) 2; (protein concentration: 500 nM) 2.15; (protein concentration: 1000 nM) 2.14.
The corresponding values for CUGAUA are 2.42, 2.81 and 2.81.
On the same counts, the results for CUUGAU are 3.23, 3.65 and 3.49.
Consider GUGAUA, for which the “RBNS R-value” runs as follows: (protein concentration: 250 nM) 2.04; (protein concentration: 500 nM) 2.34; (protein concentration: 1000 nM) 2.47.
On the same counts, the results for GAUUUC are 2.32, 2.49 and 2.38.
The corresponding values for UUGAUG are 4.85, 5.06 and 4.68.
Turning to UGAUUA, the “RBNS R-value” runs as follows: (protein concentration: 250 nM) 3.86; (protein concentration: 500 nM) 4.25; (protein concentration: 1000 nM) 4.11.
Turning to GAUUUG, the “RBNS R-value” is, setting by setting: (protein concentration: 250 nM) 2.81; (protein concentration: 500 nM) 2.87; (protein concentration: 1000 nM) 2.62.
With GGUGAU, the “RBNS R-value” reads like this: (protein concentration: 250 nM) 1.97; (protein concentration: 500 nM) 2.19; (protein concentration: 1000 nM) 2.15.
The corresponding values for CCCGAG are 1.41, 1.72 and 1.72.
For GUUGAU, the “RBNS R-value” is, setting by setting: (protein concentration: 250 nM) 2.7; (protein concentration: 500 nM) 2.98; (protein concentration: 1000 nM) 2.73.
The corresponding values for UGAUUC are 3.85, 4.13 and 3.89.
The corresponding values for GUGAUG are 3.26, 3.57 and 3.34.

These data come from the supplement of paper PMC13392028.
